Results filed as inconclusive are left out. Values without a mark were called inactive. Activity calls are given as the source filed them. The call rests on the fitted dose curve; in most records, active means well fitted cell-killing curve with a large enough effect; inconclusive means small, poorly fitted or top-dose-only effect, or effect the other way; inactive means no such curve, though single readings can be large or run the other way.
Assay: Viability qHTS for spleen associated tyrosine kinase inhibitor (SYKi) drug resistant MV4-11 cells (AID 1963824); further: nearly all actives have a fitted effect of over 35% in size
Details: SYKi-resistant MV4-11 viability, CellTiter-Glo, 72 h; series mostly up to 45 µM
In short: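 CellTiter-Glo luminescence, read 10 min after reagent addition, reports viability after a 72 hr compound exposure. Cells are an MV4-11 line made resistant to SYK inhibition, seeded at 500 per well onto compound-containing plates.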
In the case of `CCN1C[C@]2(OC(=O)c3ccccc3NC(C)=O)CC[C@H](OC)[C@@]34[C@@H]2C[C@@H]([C@@H]13)[C@@]1(O)C[C@H](OC)[C@H]2C[C@@H]4[C@]1(O)[C@H]2OC`, the Potency is reported as 4.11 µM (active). In the case of `CC(=O)OC1CC(O)C2(C)C(CC(OC(C)=O)C3(C)C2CCC2(C)C(c4ccoc4)C(=O)C4OC423)C1(C)C` (configuration not stated), the Potency is reported as 6.32 µM (active). Work on `C=CC(C)(O)CC/C=C(\C)C(=O)O[C@H]1[C@H](O)[C@@H](CO)O[C@@H](OC(=O)[C@]23CCC(C)(C)CC2C2=CCC4[C@@]5(C)CC[C@H](O[C@@H]6O[C@H](CO[C@@H]7OC[C@H](O)[C@H](O)[C@H]7O[C@@H]7OC[C@@H](O)[C@H](O)[C@H]7O)[C@@H](O)[C@H](O)[C@H]6O)C(C)(C)C5CC[C@@]4(C)[C@]2(C)CC3)[C@@H]1OC1OC(C)C(O[C@@H]2OC[C@@H](O)[C@H](O[C@@H]3OC[C@@H](O)[C@H](O)[C@H]3O)[C@H]2O)C(O)C1O` (some centres not stated) yielded a viability, % of control of 77.8% [at 9.25 µM]. For `CC1=CC2(O)/C=C/C(C)(O)C(O)C(O)/C=C/C(=O)OC23C(=O)NC(CC(C)C)C3C1C` (configuration not stated), the Potency was “inactive”. For `C1=C(c2cnc[nH]2)c2ccsc2CC1`, the Potency was “inactive”. For `O=C1CN=C(c2cccc(Br)c2)c2oc3ccccc3c2N1`, the Potency was 7.31 µM (active). For `CCCCCn1cc(C(=O)Oc2cccc3cccnc23)c2ccccc21`, the Potency was 23.1 µM (active). For `CCCCCn1cc(C(=O)Cc2ccccc2OC)c2ccccc21`, the Potency was 20.6 µM (active). For `CC1=CC2/C=C(\C)CCC(O)C(O)C(O)CC(=O)C23C(=O)NC(CC(C)C)C3C1C` (configuration not stated), the Potency was 1.78 µM (active). For `CCCCN1[C@@H]2CC[C@H]1CC(OC(c1ccc(F)cc1)c1ccc(F)cc1)C2` (some centres not stated), the Potency was 8.2 µM (active). For `CCOC(=O)Nc1ccc(NCc2c(C)cc(C)cc2C)cc1N`, the Potency was 9.2 µM (active). With `C=CC(C)(C)c1[nH]c2cccc3c2c1C[C@@H]1[C@@H]3[C@@H](OC(C)=O)[C@H](C)CN1C` the Potency was 1.01 µM (active). With `Cc1cc(C(=O)CN2CCCC2)c(C)n1-c1ccc(F)cc1` the Potency was 16.4 µM (active). In the case of `C#CCO[C@H]1CN2CCC1CC2`, the Potency is reported as “inactive”. With `OC1(c2ccc(Cl)cc2)c2ccccc2C2=NCCN21` (configuration not stated) the Potency was 16.4 µM (active). For `CC(=O)O[C@H]1C(=O)[C@]2(C)C(O)C[C@H]3OC[C@@]3(OC(C)=O)[C@H]2[C@H](OC(=O)c2ccccc2)[C@]2(O)C[C@H](O)C(C)=C1C2(C)C` (some centres not stated), the Potency was 6.85 µM (active). For `COC1CC(=O)C23C(=O)NC(CC(C)C)C2C(C)=C(C)C(OO)C3/C=C(\C)CCC(O)C1O` (configuration not stated), the Potency was 7.96 µM (active). In the case of `C[C@@H]1O[C@@H](O[C@H]2CC[C@@]3(C)C(CC[C@@H]4C3CC[C@]3(C)[C@@H](C5=CC(=O)OC5)CC[C@]43O)C2)[C@H](O)[C@H](O)[C@H]1O` (some centres not stated), the Potency is reported as 0.2 µM (active). In the case of `C/C=C(\C)C(=O)OC1CC2C(C)(C)OC(=O)CC(OC(C)=O)C2(C)C2CC(OC(=O)C(C)C)C3(C)C(c4ccoc4)CC4OC43C12C` (configuration not stated), the Potency is reported as “inactive”. For `C[C@]12CC[C@H](O[C@@H]3O[C@H](CO)[C@@H](O)[C@H](O)[C@H]3O)CC1CC[C@@H]1C2CC[C@]2(C)[C@@H](C3=CC(=O)OC3)CC[C@]12O` (some centres not stated), the Potency was 1.78 µM (active). For `CC(=O)O[C@H]1CC[C@H]2[C@@H]3CC[C@H]4CC(=O)C=C(C)[C@]4(C)[C@H]3CC[C@]12C`, the Potency was 11.6 µM (active). In the case of `O=C(O)c1ccnc2cc(C(OCCN3CCCCC3)c3ccccc3Cl)[nH]c12` (configuration not stated), the Potency is reported as “inactive”. For `COC1CC(O[C@H]2CC[C@@]3(C)C(CCC4C3CC[C@]3(C)C(C5=CC(=O)OC5)CCC43O)C2)OC(C)C1OC1OC(COC2OC(CO)C(O)C(O)C2O)C(O)C(O)C1O` (some centres not stated), the Potency was 0.693 µM (active). For `CCC1(O)CCC2C3CCC4=CC(=O)CCC4C3CCC21CC` (configuration not stated), the Potency was 14.6 µM (active). With `C=C1[C@@H](C)C2[C@H](Cc3ccccc3)NC(=O)[C@@]23C(/C=C/C[C@H](C)C[C@@](C)(O)/C=C/[C@@H]3OC(C)=O)[C@@H]1O` (some centres not stated) the Potency was 0.92 µM (active). With `COC[C@H]1OC(=O)c2coc3c2[C@@]1(C)C1=C(C3=O)[C@@H]2CC[C@H](O)[C@@]2(C)C[C@@H]1OC(C)=O` the Potency was 14.6 µM (active). For `CN1[C@H]2C[C@H](OC(=O)[C@H](CO)c3ccccc3)C[C@@H]1[C@@H](O)C2`, the Potency was “inactive”. With `C[C@@H](CN1CCC2(CC1)C(=O)NCN2c1cccc(F)c1)NC(=O)c1ccc(Br)cc1` the Potency was 13 µM (active). With `CN1C[C@H](CNC(=O)OCc2ccccc2)C[C@@H]2c3cccc4c3c(cn4C)C[C@H]21` the Potency was 8.41 µM (active). In the case of `C=C(C)C(=O)O[C@H]1[C@@H]2[C@H](C)C(=O)O[C@@H]2C[C@@H](C)[C@@H]2C=CC(=O)[C@]21C`, the Potency is reported as 1.14 µM (active). For `C/C=C(\C)C(=O)O[C@@H]1[C@@H](C)[C@]2(O)C3C=C(C)C(=O)[C@@]3(O)CC(CO)=C[C@H]2C2C(C)(C)[C@@]21OC(=O)C(C)CC` (some centres not stated), the Potency was 0.0045 µM (active). For `COCC1OC(=O)c2coc3c2C1(C)C1=C(C3=O)C2CCC(=O)C2(C)CC1OC(C)=O` (configuration not stated), the Potency was 2.06 µM (active). With `CC[C@@H]1/C=C/C=C/C[C@H](C)C(O)[C@](C)(O)C(=O)[C@H](C)C(O)[C@H](C)C(=O)[C@H](C)[C@@H](O)[C@H](C)/C=C/C(=O)O[C@H]2[C@@H](C)[C@@H](CC1)O[C@]1(O[C@H](C[C@H](C)O)[C@H](C)CC1=O)[C@@H]2C` (some centres not stated) the Potency was 0.0123 µM (active). For `COC1C(O)C(C)OC(OC2C(CO)O[C@@H](O[C@@H]3CC4CCC5C(CC[C@]6(C)[C@@H](C7=CC(=O)OC7)CC[C@]56O)[C@@]4(C)[C@H](OC(C)=O)C3)C(O)C2O)C1O` (some centres not stated), the Potency was 1.09 µM (active). With `CC(=O)O[C@@H]1CC2C(C)(C)C(=O)C=C[C@]2(C)C2CC[C@]3(C)C(=CC(=O)O[C@H]3c3ccoc3)[C@@]21C` (some centres not stated) the Potency was 13 µM (active). For `Cc1cccc(NC(=O)c2ccc(C(F)(F)F)cc2C(=O)O)n1`, the Potency was “inactive”. With `C[C@]12CC[C@@H](O[C@@H]3O[C@H](CO)[C@@H](O)[C@H](O)[C@H]3O)C[C@@]1(O)CCC1C2CC[C@]2(C)[C@@H](C3=CC(=O)OC3)CC[C@]12O` (some centres not stated) the Potency was 0.0632 µM (active).

— PubChem BioAssay (NCATS)
Potency means the concentration at half of the fitted maximal effect.
